Out of some 310,000 compounds screened, about 14,000 (4.5%) showed an effect of 50% or more. Effects have a minus sign here. Many of the other results were omitted from the sample, so strong results are more common in it than they were.
Target: human ether-à-go-go-related gene (hERG) potassium channel (human, UniProt Q12809)
Assay: primary screen, population patch clamp on CHO cells stably expressing hERG; higher = less effect of the substance
Description: Briefly, Chinese hamster ovary (CHO) cells stably expressing the hERG channel were dislodged from tissue culture flasks and dispensed into PPC plates. […] During the recording, background leak currents were estimated by a 100 ms step to -80 mV from an initial holding potential of -70 mV and subtracted from the subsequent current measurement. The campaign was conducted in two phases using slight differences in recording protocol. In the first phase, the initial voltage pulse used a 100 ms step to -30 mV from a holding potential of -70 mV, a 2 s conditioning step to +25 mV, and a 2 s test step to -30 mV. During the second phase of the screen, the potential during the conditioning step was raised to +45 mV. In both phases of the campaign, a secondary voltage pulse was applied using the same parameters as the second phase initial pulse. The initial and secondary pulses were applied in the absence of compound, and upon application of 1 μM and 10 μM test concentrations. […]
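Note: peak tail current of the secondary pulse compared with the same well before compound.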

Sequence of human ether-à-go-go-related gene (hERG) potassium channel (Q12809 whole entry, looked up): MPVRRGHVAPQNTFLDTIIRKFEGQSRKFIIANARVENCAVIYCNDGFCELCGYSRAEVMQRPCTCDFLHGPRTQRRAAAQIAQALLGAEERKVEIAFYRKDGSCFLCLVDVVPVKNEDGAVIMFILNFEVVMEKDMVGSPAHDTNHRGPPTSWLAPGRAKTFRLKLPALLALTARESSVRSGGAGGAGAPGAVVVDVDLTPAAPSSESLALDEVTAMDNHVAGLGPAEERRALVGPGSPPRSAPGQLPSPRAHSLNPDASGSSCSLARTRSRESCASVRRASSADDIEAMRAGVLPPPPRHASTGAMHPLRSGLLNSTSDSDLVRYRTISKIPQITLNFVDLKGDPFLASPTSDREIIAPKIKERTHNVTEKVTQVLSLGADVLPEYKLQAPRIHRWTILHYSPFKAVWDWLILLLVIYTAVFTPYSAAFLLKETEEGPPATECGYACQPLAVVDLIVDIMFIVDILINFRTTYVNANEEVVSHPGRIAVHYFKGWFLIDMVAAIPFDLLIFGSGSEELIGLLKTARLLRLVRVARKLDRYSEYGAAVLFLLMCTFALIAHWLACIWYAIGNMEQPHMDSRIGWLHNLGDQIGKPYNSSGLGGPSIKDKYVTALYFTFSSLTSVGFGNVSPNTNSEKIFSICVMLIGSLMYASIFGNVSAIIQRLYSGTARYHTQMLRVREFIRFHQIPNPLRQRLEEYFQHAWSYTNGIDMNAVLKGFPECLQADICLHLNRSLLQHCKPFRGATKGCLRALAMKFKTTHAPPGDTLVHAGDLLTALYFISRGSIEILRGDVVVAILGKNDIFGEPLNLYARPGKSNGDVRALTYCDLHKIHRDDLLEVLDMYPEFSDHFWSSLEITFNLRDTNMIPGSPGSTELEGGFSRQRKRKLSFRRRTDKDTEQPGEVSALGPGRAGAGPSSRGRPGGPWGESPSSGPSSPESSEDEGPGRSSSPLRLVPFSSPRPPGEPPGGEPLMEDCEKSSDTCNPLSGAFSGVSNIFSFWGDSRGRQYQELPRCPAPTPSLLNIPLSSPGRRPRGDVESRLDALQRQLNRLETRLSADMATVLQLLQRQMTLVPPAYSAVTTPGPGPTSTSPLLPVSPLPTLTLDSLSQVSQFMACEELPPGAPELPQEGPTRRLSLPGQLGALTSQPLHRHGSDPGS

Compound	hERG current change (%, negative = inhibition) at 10uM [%]
CCn1c(CCNC(=O)c2cccs2)nnc1SCC(=O)Nc1nc(-c2ccccc2)cs1	-52
Cc1cccc(NC(=O)CC2C(=O)NCCN2C(=S)Nc2ccccc2)c1 (stereo not drawn)	1.17
CNC(=O)c1c(C)nn(-c2ccc(F)c(Cl)c2)c1-c1cc(C)on1	4.71
Cc1ncc(CN2CCC(C(=O)Nc3cccc(-c4cscn4)c3)CC2)cn1	-11.9
CC(=O)N1CCN(c2ccc(NC(=O)c3ccc(OCc4ccccc4)cc3)cc2)CC1	16.7
CC(C)Cn1c(CN2CCN(C(=O)c3ccco3)CC2)nc2c1c(=O)n(C)c(=O)n2C	-12.2
CCN1/C(=C/C=C/C=C/c2sc3ccccc3[n+]2CC)Sc2ccccc21.[I-]	-78.9
Cc1cnc(C(=O)Oc2ccc(-c3ccccc3)cc2)cn1	16.8
CCc1cc(C(=O)N(C)CC(=O)Nc2c(Cl)cccc2Cl)sc1C	-2.89
Cc1ccc2c(c1)-c1c(cnn1CC(=O)N(Cc1ccco1)C1CCCCC1)CO2	-13
COc1ccc(S(=O)(=O)CCC(=O)Nc2c(C)cccc2C)cc1	23
COc1ccc2c(c1)c1ccccc1n2C	11
CCOC(=O)c1sc2nc(C)nc(Nc3ccc(OC)cc3)c2c1C	24.1
O=C(c1nn(Cc2ccccc2)c(=O)c2ccccc12)N1CCN(c2ccccn2)CC1	-66.3
CS(=O)(=O)c1ccc2nc(NC(=O)c3ccc(Cn4cc(Br)cn4)o3)sc2c1	-27.1
COc1ccc(-c2cc(C(=O)Nc3c(C)n(C)n(-c4ccccc4)c3=O)no2)cc1	6.42
COc1cc(OC)c(OC)cc1CN1CCN(Cc2ccc(C(F)(F)F)cc2)CC1	-42.3
COc1ccccc1OC(=O)c1ccc2nsnc2c1	8.28
Cc1ccc(S(=O)(=O)NCCCNS(=O)(=O)c2ccc(C)cc2)cc1	-17.9
O=C(NCCNc1ccccc1[N+](=O)[O-])c1cc(F)c(F)cc1Cl	-52.1
CC(C)=CCCC(C)NC(=O)NC1CCCCC1 (stereo not drawn)	-3.64

Compound	hERG current change (%, negative = inhibition) at 10uM [%]
c1ccc2c(N3CCCCC3)nc(N3CCCC3)nc2c1	-69.6
O=C(COC(=O)c1ccc(F)cc1F)Nc1ncccn1	-3.24
COCC(C)OC(=O)/C(C#N)=C\c1coc2ccc(C)cc2c1=O (stereo not drawn)	-20.9
COc1ccc(-n2nnc3c(SCC(=O)Nc4ccc5c(c4)OCCO5)ncnc32)cc1	0.643
Cc1cc(C(=O)NCc2ccco2)sc1C	16.2
CC(C)(C)OC(=O)N1CCC(Cc2cc(-c3ccccc3)no2)(C(=O)O)CC1	12.1
CCS(=O)(=O)c1ccc2oc(Nc3cccc(OC)c3)nc2c1	9.78
COc1ccc(Cc2c(O)[nH]c(=S)[nH]c2=O)cc1	13.8
COc1cccc(CN(C)C(=O)c2cc(COc3ccc(-n4cncn4)cc3)on2)c1	-79.9
NC(=O)c1ccc(NC(=O)CN2CCN(c3ccc(Cl)cc3)CC2)cc1	-51.3
O=C(c1ccco1)N1CCN(C(=O)c2ccccc2[N+](=O)[O-])CC1	22.4
COc1ccccc1/C=C/CN1CCOCC1	-3.9
CN1CCc2c(sc(NC(=O)C3CCCN3S(=O)(=O)c3ccc(Cl)s3)c2C(N)=O)C1.Cl (stereo not drawn)	-63.6
COc1cccc(NC(=O)CN(C)C(C)C(=O)Nc2ccc(C(C)=O)cc2)c1 (stereo not drawn)	-22.9
COc1cc(NC(=O)CSCc2ccc(Cl)cc2)c(C(=O)O)cc1OC	13.6
CNC(=O)c1nn(-c2ccccc2)ccc1=O	-1.51
O=C(CN1C(=O)S/C(=C\c2cccc(Cl)c2)C1=O)NCCCn1ccnc1	-51.2
c1ccc2c(c1)Nc1cc3ccccc3cc1S2	8.83
O=C(Nc1cccc(O)c1)C1CCCN1C(=O)OCc1ccccc1 (stereo not drawn)	-7.35
c1ccc(C(c2ccccc2)N2CCN(c3ccc4ccccc4n3)CC2)cc1	-3.18
CCOC(=O)C1(Cc2ccccc2Cl)CCN(C(=O)CN2CCOC2=O)CC1	8.88

Compound	hERG current change (%, negative = inhibition) at 10uM [%]
O=C(C1COc2ccccc2O1)N1CCN(c2ccccc2Cl)CC1 (stereo not drawn)	1.69
COCCCNC(=O)[C@H](CSCc1ccccc1)N1Cc2ccccc2C1=O	-14.5
COc1cc(NC(=O)C23CC4CC(C2)CC(n2nnc(C)n2)(C4)C3)c(OC)cc1Cl	4.76
COc1ccccc1NC(=O)CSc1nc2nccnc2c(=O)n1Cc1cccs1	-69.9
CCc1cc2c(NCCO)ncnc2s1	14.3
CN(CC(=O)Nc1c(Cl)cccc1Cl)C(=O)Cc1cccs1	2.98
CCOc1ccccc1NC(=O)C(Sc1nnc2ccccn12)c1ccccc1 (stereo not drawn)	-12.5
Cc1ccc(OCC(=O)NNC(=O)c2cc(C)[nH]n2)cc1	24.6
COc1ccc(/C=N/NC(=O)CN2CCN(Cc3ccccc3)CC2)cc1Br	-68
CCn1ncc(C2=NOC(C(=O)Nc3c(C)nn(Cc4ccc(F)cc4)c3C)C2)c1C (stereo not drawn)	10.3
COc1ccc(Cl)cc1NC(=O)CCN1CCN(c2ccccc2C)CC1	6.79
CCNC(=S)N1CCN(C(c2ccccc2)c2ccccc2)CC1	2.6
CCCCNC(=S)NCCN1CCN(C(=S)NCCCC)CC1.Cl	-8.2
Cc1cc(CN2CCC(n3nccc3NC(=O)c3ccccc3Cl)CC2)cc(C)c1O	-74.2
CCc1ccc(NC(=O)CC2C(=O)NCCN2C(=O)c2ccc(F)cc2)cc1 (stereo not drawn)	-55.4
CC(C)(C)c1cnnn1-c1ccc([N+](=O)[O-])cc1	-8.46
OCC[C@H]1C[C@@H](O)[C@H](O)[C@]2(Cc3ccccc3CCO2)O1	-0.537
CCOc1ccc(S(=O)(=O)Nc2cccc(C(=O)NCCCn3ccnc3)c2)cc1	10.5
COc1ccc(CN2CCOCCOCCOCCOCCOCC2)cc1	-20.7
CCOc1cccc2cc(-c3csc(NC(=O)CCC(=O)NCCN4CCCCC4C)n3)c(=O)oc12 (stereo not drawn)	-34.9
COc1ccc(-c2nc3ccccc3c(=O)n2CCCn2ccnc2)cc1	-49

Compound	hERG current change (%, negative = inhibition) at 10uM [%]
O=C(Nc1ccc(F)cc1F)c1cc2ncc(CCCl)cn2n1	-12.3
COc1ccc(C(CNC(=O)c2ccccc2C)N2CCCC2)cc1 (stereo not drawn)	-16.2
CCOC(=O)CNC(=O)CSc1nc2cccnc2n1Cc1ccccc1	-53.9
COc1ccc(/C=N/NC(=O)c2ccc(N(C)S(=O)(=O)c3ccccc3)cc2)c(OC)c1	6.66
Cc1ccc(C)c(NC(=S)N2CCN(Cc3ccccc3)CC2)c1	11.2
O=C1CCC2S/C(=C/Nc3ccc(C(F)(F)F)cc3)C(=O)N12 (stereo not drawn)	-52.2
COc1ccccc1-c1noc(CCC(=O)Nc2ccccc2Cl)n1	-4.71
COCc1ccc(CN2CCCC(CO)(Cc3cccc(OC)c3)C2)o1 (stereo not drawn)	-26.2
Cc1ccc(CN(CC(=O)NCc2ccccn2)S(=O)(=O)c2ccccc2)cc1	-23.9
CCOC(=O)N1N=C(c2ccccc2)CC1(O)C(C)(F)F (stereo not drawn)	12.1
Cc1cccc(C(=O)Oc2ccccc2C(=O)N2CCOCC2)c1	-8.06
Cc1sc2ncnc(N3CCN(Cc4ccccc4)CC3)c2c1-c1ccccc1	-34.8
CC(=O)N1CCC(C(=O)NC2CC(C)(C)Cc3c2cnn3-c2ccc(F)cc2)CC1 (stereo not drawn)	-25.3
Cn1c(=O)oc2cc(S(=O)(=O)NCCC(=O)Nc3ccc4c(c3)OCCO4)ccc21	2.4
Cc1c(CC(=O)N2CCN(C(=O)C3COc4ccccc4O3)CC2)c(=O)oc2cc(O)cc(O)c12 (stereo not drawn)	24.8
Cc1ccc(S(=O)(=O)c2cc3c(=O)n4cccc(C)c4nc3n(CC3CCCO3)c2=N)cc1C (stereo not drawn)	2.35
CC(C)Oc1ccc(N2CC(C(=O)Nc3ccccc3C(=O)NC3CC3)CC2=O)cc1 (stereo not drawn)	-66.2
O=C1C2CCCN2C(c2ccccc2)N1c1nccs1 (stereo not drawn)	17.7
CCSc1nnc(-c2cccc(S(=O)(=O)N(C)C)c2)n1-c1cc(OC)ccc1OC	-49.8
Cc1nc2nc(C)c(CCC(=O)N3CCOCC3)c(C)n2n1	-21
Cl.O=C(CN1CCCC1)Nc1ccc(Br)cc1	-1.25
